# Laboratory results published in the supplement of paper PMC8728848.
# About 410 targets per protein were measured; listed, in parts, are those with the strongest signals and a random draw of the rest.
# B1: AAL (Agrocybe aegerita), Q6WY08 (protein)
# chain: MQGVNIYNISAGTSVDLAAPVTTGDIVTFFSSALNLNAGAGNPNNTTLNLFAENGAYLLHIAFRLQENVIIFNSRQPDGPWLVEQRVSDVANQFAGIDGKAMVTVFDHGDKYQVVINEKTVIQYTKQISGLTLSLSYNATEETSIFSTVVEAVTYTGLALEHHHHHH
# Columns and labels:
# Assay in all cases: glycan array binding signal (z-score within array); higher = stronger binding
# Settings in all cases: glycan notation: IUPAC condensed, linker removed
# [1] = molecular target: Fuc(a1-2)Gal(b1-3)GlcNAc(b1-2)Man(a1-3)[Fuc(a1-2)Gal(b1-3)GlcNAc(b1-2)Man(a1-6)]Man(b1-4)GlcNAc(b1-4)GlcNAc
# Summary of the method: (§1)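 Glycan array data were curated from 3228 arrays in the Consortium for Functional Glycomics database and kept only where the protein sequence was available. Glycan names were converted to IUPAC-condensed notation, and columns mapping to the same glycan were averaged. The binding signal is a within-array Z-score, averaged across arrays of the same protein sequence at different concentrations or buffers and across linkers. Negative Z-scores can be read as non-binding.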
# Fuc(a1-2)Gal(b1-4)GlcNAc = molecular target: Fuc(a1-2)Gal(b1-4)GlcNAc
# Summary of the method: as §1
# [2] = molecular target: Fuc(a1-2)Gal(b1-4)GlcNAc(b1-2)[Fuc(a1-2)Gal(b1-4)GlcNAc(b1-4)]Man(a1-3)[Fuc(a1-2)Gal(b1-4)GlcNAc(b1-2)Man(a1-6)]Man(b1-4)GlcNAc(b1-4)GlcNAc
# Summary of the method: as §1
# [3] = molecular target: Fuc(a1-2)Gal(b1-4)GlcNAc(b1-3)Gal(b1-4)GlcNAc
# Summary of the method: as §1
# [4] = molecular target: Fuc(a1-2)Gal(b1-4)[Fuc(a1-3)]GlcNAc
# Summary of the method: as §1
# [5] = molecular target: Fuc(a1-2)[Gal(a1-3)]Gal(b1-3)GlcNAc(b1-3)GalNAc
# Summary of the method: as §1
# [6] = molecular target: Fuc(a1-2)[Gal(a1-3)]Gal(b1-4)GlcNAc(b1-3)[Fuc(a1-2)[Gal(a1-3)]Gal(b1-4)GlcNAc(b1-6)]GalNAc
# Summary of the method: as §1
# [7] = molecular target: Fuc(a1-2)[Gal(a1-3)]Gal(b1-4)[Fuc(a1-3)]GlcNAc(b1-3)GalNAc
# Summary of the method: as §1
# [8] = molecular target: Fuc(a1-2)[GalNAc(a1-3)]Gal(b1-3)GlcNAc
# Summary of the method: as §1
# [9] = molecular target: Fuc(a1-2)[GalNAc(a1-3)]Gal(b1-4)GlcNAc(b1-3)Gal(b1-4)GlcNAc
# Summary of the method: as §1
# Fuc(b1-3)GlcNAc = molecular target: Fuc(b1-3)GlcNAc
# Summary of the method: as §1
# [10] = molecular target: Gal(a1-3)Gal(b1-4)GlcNAc(b1-2)Man(a1-3)[Gal(a1-3)Gal(b1-4)GlcNAc(b1-2)Man(a1-6)]Man(b1-4)GlcNAc(b1-4)GlcNAc
# Summary of the method: as §1
# Gal(b1-2)Gal = molecular target: Gal(b1-2)Gal
# Summary of the method: as §1
# Gal(b1-3)Gal(b1-4)GlcNAc = molecular target: Gal(b1-3)Gal(b1-4)GlcNAc
# Summary of the method: as §1
# [11] = molecular target: Gal(b1-3)Gal(b1-4)GlcNAc(b1-2)Man(a1-3)[Gal(b1-3)Gal(b1-4)GlcNAc(b1-2)Man(a1-6)]Man(b1-4)GlcNAc(b1-4)GlcNAc
# Summary of the method: as §1
# Gal(b1-3)GlcNAc = molecular target: Gal(b1-3)GlcNAc
# Summary of the method: as §1
# [12] = molecular target: Gal(b1-3)GlcNAc(b1-3)GalNAc
# Summary of the method: as §1
# Gal(b1-3)GlcNAc6S = molecular target: Gal(b1-3)GlcNAc6S
# Summary of the method: as §1
# [13] = molecular target: Gal(b1-3)[Neu5Ac(a2-6)]GalNAc
# Summary of the method: as §1
# [14] = molecular target: Gal(b1-4)GalNAc(b1-3)[Fuc(a1-2)]Gal(b1-4)GlcNAc
# Summary of the method: as §1
# [15] = molecular target: Gal(b1-4)GlcNAc(b1-2)Man(a1-6)Man(b1-4)GlcNAc(b1-4)GlcNAc
# Summary of the method: as §1
# [16] = molecular target: Gal(b1-4)GlcNAc(b1-2)Man(a1-6)[GlcNAc(b1-2)Man(a1-3)]Man(b1-4)GlcNAc(b1-4)GlcNAc
# Summary of the method: as §1
# [17] = molecular target: Gal(b1-4)GlcNAc(b1-3)Gal(b1-4)Glc
# Summary of the method: as §1
# [18] = molecular target: Gal(b1-4)GlcNAc(b1-3)Gal(b1-4)GlcNAc(b1-3)Gal(b1-4)GlcNAc(b1-3)Gal(b1-4)GlcNAc(b1-2)Man(a1-3)[Gal(b1-4)GlcNAc(b1-3)Gal(b1-4)GlcNAc(b1-3)Gal(b1-4)GlcNAc(b1-3)Gal(b1-4)GlcNAc(b1-2)Man(a1-6)]Man(b1-4)GlcNAc(b1-4)[Fuc(a1-6)]GlcNAc
# Summary of the method: as §1
# [19] = molecular target: Gal(b1-4)GlcNAc(b1-3)Gal(b1-4)GlcNAc(b1-3)Gal(b1-4)GlcNAc(b1-3)Gal(b1-4)GlcNAc(b1-3)Gal(b1-4)GlcNAc(b1-3)Gal(b1-4)GlcNAc(b1-2)Man(a1-3)[Gal(b1-4)GlcNAc(b1-3)Gal(b1-4)GlcNAc(b1-3)Gal(b1-4)GlcNAc(b1-3)Gal(b1-4)GlcNAc(b1-3)Gal(b1-4)GlcNAc(b1-3)Gal(b1-4)GlcNAc(b1-2)Man(a1-6)]Man(b1-4)GlcNAc(b1-4)GlcNAc
# Summary of the method: as §1
# [20] = molecular target: Gal(b1-4)GlcNAc(b1-3)Gal(b1-4)GlcNAc(b1-3)GalNAc
# Summary of the method: as §1
# [21] = molecular target: Gal(b1-4)GlcNAc(b1-3)Gal(b1-4)GlcNAc(b1-3)[Gal(b1-4)GlcNAc(b1-3)Gal(b1-4)GlcNAc(b1-6)]GalNAc
# Summary of the method: as §1
# [22] = molecular target: Gal(b1-4)GlcNAc(b1-3)[Gal(b1-4)GlcNAc(b1-6)]GalNAc
# Summary of the method: as §1
# Gal(b1-4)GlcNAc6P = molecular target: Gal(b1-4)GlcNAc6P
# Summary of the method: as §1
binder,measurement,setting,value
B1,glycan array binding signal (z-score),[1],-0.105
same,glycan array binding signal (z-score),Fuc(a1-2)Gal(b1-4)GlcNAc,-0.146
same,glycan array binding signal (z-score),[2],-0.119
same,glycan array binding signal (z-score),[3],-0.138
same,glycan array binding signal (z-score),[4],-0.147
same,glycan array binding signal (z-score),[5],-0.119
same,glycan array binding signal (z-score),[6],-0.138
same,glycan array binding signal (z-score),[7],-0.136
same,glycan array binding signal (z-score),[8],-0.152
same,glycan array binding signal (z-score),[9],-0.112
same,glycan array binding signal (z-score),Fuc(b1-3)GlcNAc,-0.123
same,glycan array binding signal (z-score),[10],7.5
same,glycan array binding signal (z-score),Gal(b1-2)Gal,-0.141
same,glycan array binding signal (z-score),Gal(b1-3)Gal(b1-4)GlcNAc,-0.135
same,glycan array binding signal (z-score),[11],6.91
same,glycan array binding signal (z-score),Gal(b1-3)GlcNAc,-0.146
same,glycan array binding signal (z-score),[12],-0.149
same,glycan array binding signal (z-score),Gal(b1-3)GlcNAc6S,-0.129
same,glycan array binding signal (z-score),[13],-0.159
same,glycan array binding signal (z-score),[14],-0.135
same,glycan array binding signal (z-score),[15],-0.162
same,glycan array binding signal (z-score),[16],-0.145
same,glycan array binding signal (z-score),[17],-0.142
same,glycan array binding signal (z-score),[18],-0.096
same,glycan array binding signal (z-score),[19],-0.099
same,glycan array binding signal (z-score),[20],-0.131
same,glycan array binding signal (z-score),[21],-0.125
same,glycan array binding signal (z-score),[22],-0.153
same,glycan array binding signal (z-score),Gal(b1-4)GlcNAc6P,-0.163
